17 compounds from PubChem BioAssay (NCATS) can be followed below.

The nature of assay [1]: Quantitative High-Throughput drug screen in 47 multiple myeloma cell lines against the NCATS MIPE library collection: XG6_PLB cell viability assay (AID 1919865). Further: nearly all actives have a fitted effect of over 40% in size. A digest of the protocol:
(§1)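 qHTS format: cells plated (500/well), pin-dosed with MIPE 4.0 compounds, kept 48 h at 37 °C. Readout was CellTiter-Glo luminescence, median RLU.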

Assay [2] can be described thus: Quantitative High-Throughput drug screen in 47 multiple myeloma cell lines against the NCATS MIPE library collection: VP6_DJ cell viability assay (AID 1919867). Further: nearly all actives have a fitted effect of over 40% in size. The method, boiled down: as §1
Assay [3] can be described thus: Quantitative High-Throughput drug screen in 47 multiple myeloma cell lines against the NCATS MIPE library collection: UTMC2_PLB cell viability assay (AID 1919868). Further: nearly all actives have a fitted effect of over 55% in size. Particulars: CellTiter-Glo ATP luminescence, 48 h; viability (% of DMSO control): at 45.8 µM (top of the series) unless noted. A digest of the protocol: as §1
Background: Cellular ATP, detected with luciferase, serves as a proxy for viable cell number.

Assay [4] in a line: Quantitative High-Throughput drug screen in 47 multiple myeloma cell lines against the NCATS MIPE library collection: PE2_PLB cell viability assay (AID 1919869). Further: nearly all actives have a fitted effect of over 35% in size. The method, boiled down: as §1
Assay [5] can be described thus: Quantitative High-Throughput drug screen in 47 multiple myeloma cell lines against the NCATS MIPE library collection: PCM6_Riken cell viability assay (AID 1919870). Further: nearly all actives have a fitted effect of over 30% in size. A digest of the protocol: as §1
The nature of assay [6]: Quantitative High-Throughput drug screen in 47 multiple myeloma cell lines against the NCATS MIPE library collection: RPMI8226_ATCC cell viability assay (AID 1919871). Further: nearly all actives have a fitted effect of over 30% in size. The method, boiled down:
as §1

Assay [7] can be described thus: Quantitative High-Throughput drug screen in 47 multiple myeloma cell lines against the NCATS MIPE library collection: OPM2_DSMZ cell viability assay (AID 1919872). Further: nearly all actives have a fitted effect of over 30% in size. The method, boiled down:
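CellTiter-Glo luminescence (ATP) after 48 h compound exposure, 37C/5% CO2; 500 cells/well; MIPE 4.0 approved/investigational drugs pinned in; DMSO = 100%, media only = 0% viability.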

Assay [8] can be described thus: Quantitative High-Throughput drug screen in 47 multiple myeloma cell lines against the NCATS MIPE library collection: KMS11_JCRBsus cell viability assay (AID 1919873). Further: nearly all actives have a fitted effect of over 50% in size. A digest of the protocol:
as §1

Assay [9] in a line: Quantitative High-Throughput drug screen in 47 multiple myeloma cell lines against the NCATS MIPE library collection: KMS28BM_JCRB cell viability assay (AID 1919874). Further: nearly all actives have a fitted effect of over 35% in size. The method, boiled down: as §1
Assay [10] in a line: Quantitative High-Throughput drug screen in 47 multiple myeloma cell lines against the NCATS MIPE library collection: XG1_PLB cell viability assay (AID 1919866). Further: nearly all actives have a fitted effect of over 35% in size. A digest of the protocol: as §1

Results filed as inconclusive are left out. The source made the active and inactive calls. The call rests on the fitted dose curve; in most records, active means well fitted cell-killing curve with a large enough effect; inconclusive means small, poorly fitted or top-dose-only effect, or effect the other way; inactive means no such curve, though single readings can be large or run the other way.
Potency means the concentration at half of the fitted maximal effect.

With `Cc1cc(Nc2cc(CN3CCOCC3)c3nc(C)c(Cc4ccc(Cl)cc4F)n3n2)n[nH]1`, the Potency in [1] is 13.2 µM (active); in [2] it was 13.2 µM (active); in [3], 2.35 µM (active); in assay [4], 5.26 µM (active); in assay [5], 16.6 µM (active); in assay [6], 2.35 µM (active). Besides, the Potency in assay [8] is 1.18 µM (active); in [9] it was 14.8 µM (active). Moreover, the Potency entry in [7] is “inactive”.

In the case of `COc1cc(=C2C=c3ccccc3=N2)[nH]c1=Cc1[nH]c(C)cc1C`, the Potency in assay [1] is 5.9 µM (active); in assay [2], 1.66 µM (active); in assay [3], 2.09 µM (active); in assay [4], 1.48 µM (active); in assay [5], 5.9 µM (active); in assay [6], 1.66 µM (active). Moreover, the values for the Potency in assay [7], in assay [8] and in [9] were 4.18 µM (active), 1.05 µM (active) and 0.935 µM (active), respectively.

Regarding `O=c1c2ccccc2nc2n1CCc1c-2[nH]c2ccccc12`, the Potency entry in assay [1], in assay [2], in [3], in assay [6] and in [7] was “inactive” throughout. The Potency in [5] is 13.2 µM (active).

As for `Clc1cccc(-c2nnnn2Cc2cccnc2)c1Cl`, the Potency in assay [1] is 16.6 µM (active); in assay [10], 18.7 µM (active). The Potency entry in assay [3], in assay [6], in assay [7] and in assay [9] was “inactive” throughout.

Regarding `Cc1c(NC(=O)OC[C@@H]2COCCN2)cn2ncnc(Nc3ccc4c(cnn4Cc4cccc(F)c4)c3)c12`, the Potency in assay [1] is 0.0372 µM (active); in assay [10], 0.0833 µM (active); in assay [4], 5.26 µM (active); in assay [8], 26.4 µM (active).

`O=C(O)C1(Cc2cccc(Nc3nccs3)n2)CCC(Oc2cccc(Cl)c2F)CC1` (stereo unspecified): the Potency in [1] is 0.209 µM (active); in [2] it was 0.148 µM (active); in assay [3], 0.0372 µM (active); in assay [5], 0.418 µM (active); in assay [9], 0.332 µM (active). The Potency entry in assay [6] was “inactive”.

In the case of `NC(=O)c1c(OCc2c(F)cc(Br)cc2F)nsc1NC(=O)NCCCCN1CCCC1`, the Potency in assay [1] is 7.43 µM (active); in assay [10], 8.33 µM (active); in [4], 23.5 µM (active); in [5] it was 10.5 µM (active); in [6], 23.5 µM (active); in [7], 20.9 µM (active).

As for `OCc1ccc(-c2ccc(-c3ccc(CO)s3)o2)s1`, the Potency in [1] was 16.6 µM (active); in [2] it was 20.9 µM (active); in [3], 16.6 µM (active); in assay [4], 3.72 µM (active); in assay [5] it was 7.43 µM (active); in assay [6], 23.5 µM (active). For the same compound, the Potency is 23.5 µM (active) in assay [7] and 11.8 µM (active) in assay [8].

For the compound `O=C(Nc1ncc(-c2cc(C(F)F)nn2-c2c(Cl)cccc2Cl)s1)C1CC1`, the Potency in [1] is 0.187 µM (active); in assay [2], 0.418 µM (active); in [3], 0.526 µM (active); in [4], 0.59 µM (active); in assay [5], 0.662 µM (active); in assay [6] it was 1.66 µM (active). For the same compound, the Potency was 1.05 µM (active) in assay [7], 0.187 µM (active) in [8] and 0.296 µM (active) in [9].

For `COc1cccc2nc(-c3cccs3)nc(NN3C(=O)C=C(C)C3=O)c12`, the Potency is 0.0833 µM (active) in [1]; 0.0264 µM (active) in assay [10]; 0.418 µM (active) in [4]; 0.0418 µM (active) in assay [5]; 2.09 µM (active) in [6]; 1.48 µM (active) in assay [7]. Moreover, the values for the Potency in assay [8] and in assay [9] were 0.0083 µM (active) and 0.0332 µM (active), respectively.

Turning to `CCN(CC)CCCCNc1ncc2cc(-c3cc(OC)cc(OC)c3)c(NC(=O)NC(C)(C)C)nc2n1`, the Potency is 5.9 µM (active) in assay [1]; 8.33 µM (active) in [10]; 20.9 µM (active) in assay [4]; 5.26 µM (active) in assay [5]; 20.9 µM (active) in assay [7]; 23.5 µM (active) in assay [8].

Take `N#Cc1c(O)c2c(-c3ccc(-c4ccccc4O)cc3)csc2[nH]c1=O`: the Potency result in assay [1], in assay [10], in [4], in assay [5], in assay [6] and in assay [7] was “inactive” each time. In addition, the Potency entry in [8] was “inactive”.

`Cc1cccc(C=NNc2cc(N3CCOCC3)nc(OCCc3ccccn3)n2)c1`: the Potency was 16.6 µM (active) in assay [1]; 23.5 µM (active) in assay [10]; 18.7 µM (active) in assay [4]; 18.7 µM (active) in [6]; 6.62 µM (active) in [7]; 2.64 µM (active) in [8].

Take `Cc1nc(N)ncc1-c1nc(N2CCOCC2)c2sc(C(C)(C)O)cc2n1`: the Potency in assay [1] was 3.32 µM (active); in [10], 1.66 µM (active); in assay [3] it was 0.332 µM (active); in assay [4] it was 1.05 µM (active); in assay [6], 0.264 µM (active); in assay [7], 3.72 µM (active).

Turning to `C[C@@H]1CN(CC(=O)Nc2ccc3c(c2)Cc2cccc(-c4cc(=O)cc(N5CCOCC5)o4)c2S3)C[C@H](C)O1`, the Potency is 9.35 µM (active) in assay [1]; 5.9 µM (active) in assay [10]; 6.62 µM (active) in assay [3]; 13.2 µM (active) in assay [4]; 9.35 µM (active) in [5]; 16.6 µM (active) in [8].

Consider `Cc1nc2cnc3ccc(C#Cc4cccnc4)cc3c2n1-c1ccc(C(C)(C)C#N)cc1`, for which the Potency in assay [1] was 0.0105 µM (active); in assay [2] it was 0.0743 µM (active); in assay [3] it was 0.0209 µM (active); in [4] it was 0.0132 µM (active); in assay [5], 0.0662 µM (active); in [6], 0.0833 µM (active). Further, the Potency in assay [7] is 0.187 µM (active); in assay [9], 0.372 µM (active).

Turning to `Cc1nc2ccc(CN(C)c3ccc(C(=O)N[C@@H](CCC(=O)O)C(=O)O)s3)cc2c(=O)[nH]1`, the Potency entry in assay [1], in assay [4], in assay [6] and in [9] was “inactive” in each case. For the same compound, the Potency is 0.235 µM (active) in assay [10] and 1.66 µM (active) in [3].
